Compound activity deposited in PubChem BioAssay by NMMLSC.
Hits are enriched below; roughly 1.2% of the tested compounds scored in any of these assays.
GSH bead fluor: GSH bead compound fluorescence profile; 190,000 compounds, 0.25% hits; GSH beads flow cytometry, compound fluorescence 488/530 nm; hits give high values; AID 1776; fluorescence (KMESF) at 10 µM; in the data active means fluorescence above about 89;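 further: glutathione beads carrying GST-tagged Bcl family fusion proteins plus one bare bead set; values are compound well signal with DMSO vehicle wells as background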
Avidin fluor: avidin bead compound fluorescence profile; Avidin beads, compound fluorescence 488/530 nm, flow cytometry; hits give high values; fluorescence (KMESF) at 10 µM; 220,000 compounds, 0.38% hits; in the data active means fluorescence above about 47
RGS7-Gao: regulators of human RGS7-Galphao interaction. P09471. Multiplexed bead flow cytometry, RGS7-Galphao binding; actives lie on both sides. binding response (% of control), % at 10 µM. 220,000 compounds, 0.35% hits. AID 1439; in the data active means binding response below about 49% or above about 150%; inconclusive means no clear call, values can overlap the other calls; inactive means in between;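 further: fluorescent Galphao held in activated GDP-AlF4 state binding bead-coupled RGS7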
Target sequence (P09471 whole entry, looked up): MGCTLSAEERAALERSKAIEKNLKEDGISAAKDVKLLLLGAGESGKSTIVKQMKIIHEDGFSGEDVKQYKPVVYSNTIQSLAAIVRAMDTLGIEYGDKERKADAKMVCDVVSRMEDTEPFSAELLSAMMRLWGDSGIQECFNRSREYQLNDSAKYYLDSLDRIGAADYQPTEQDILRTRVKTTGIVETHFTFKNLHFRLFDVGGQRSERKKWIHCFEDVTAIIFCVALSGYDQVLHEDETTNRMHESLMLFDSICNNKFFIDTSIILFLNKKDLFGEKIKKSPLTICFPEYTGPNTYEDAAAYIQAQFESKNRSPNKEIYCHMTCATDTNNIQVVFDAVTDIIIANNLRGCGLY
RGS16-Gao HTS: modulates binding between human RGS16 and Galphao | 220,000 compounds, 0.38% hits | bead-based flow cytometry RGS16-Galphao binding, fluorescence; actives lie on both sides | binding response (% of control), % at 10 µM | O15492+P09471;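 further: Galphao activated by GDP with aluminum fluoride before binding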
RGS4-Gao reg: human RGS4-Galphao interaction regulation. P09471. Multiplexed bead flow cytometry, RGS4-Galphao binding; actives lie on both sides. 220,000 compounds, 0.33% hits. binding response (% of control), % at 10 µM; in the data active means binding response below about 49% or above about 150%; inactive means in between;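 further: fluorescent Galphao activated with aluminum fluoride binding bead-coupled RGS4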
RGS8-Gao: regulators of human RGS8-Galphao interaction; P09471; multiplexed bead flow cytometry, RGS8-Galphao binding; actives lie on both sides; response (percent of control binding), % at 10 µM; 220,000 compounds, 0.34% hits; in the data active means response below about 60% or above about 140%; inactive means in between;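 further: Galphao activated as the GDP aluminium fluoride complex binding bead-coupled RGS8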
RGS-Gao: modulates binding between human RGS4 and Galphao; shares compounds with RGS16-Gao HTS; multiplexed bead flow cytometry, RGS–Galpha-o binding; RGS4–Galpha-o binding response, % at 10 µM; 1,600 compounds, 99% hits;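 further: fluorescently labeled Galpha-o bound to GDP with aluminium fluoride binding biotinylated RGS beads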
Avidin counter: counter-screen: compounds disrupting biotin binding to avidin beads. shares compounds with RGS16-Gao HTS. streptavidin beads, fluorescein-biotin binding, flow cytometry. inhibition, % at 10 µM. 1,700 tested, under 10 active. AID 1783;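 active means inhibition above 50%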;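 further: median green fluorescence of gated singlet beads compared with DMSO control wells; 0% = DMSO wells and 100% = complete loss of bead fluorescence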
RGS8-Gao confirm: RGS8-Galphao interaction regulation, single point confirmation; shares compounds with RGS16-Gao HTS; bead-based flow cytometry RGS8-Galphao binding, fluorescence; actives lie on both sides; binding response (% of control), % at 10 µM; 1,700 compounds, 3% hits; in the data active means binding response below about 72% or above about 130%; inactive means in between;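 further: Galphao activated as GDP AlF4 complex before binding bead RGS8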
RGS7-Gao single: confirmation of regulators of human RGS7-Galphao interaction. 1,700 compounds, 7.8% hits. response (percent of control binding), % at 10 µM. bead-based flow cytometry RGS7-Galphao binding; actives lie on both sides. AID 1837. shares compounds with RGS16-Gao HTS; in the data active means response below about 75% or above about 130%; inactive means in between;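 further: fluorescent Galphao activated with GDP and aluminum fluoride binding bead-coupled RGS7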
RGS16-Gao conf: RGS16-Galphao interaction regulation, single point confirmation; response (% of control binding), % at 10 µM; 1,700 compounds, 4% hits; bead-based flow cytometry, RGS16-Galphao binding; actives lie on both sides; shares compounds with RGS16-Gao HTS; in the data active means response below about 74% or above about 130%; inactive means in between;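 further: Galphao activated as the GDP aluminium fluoride complex binding bead-coupled RGS16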
RGS4-Gao confirm: RGS4-Galphao interaction regulation, single point confirmation | shares compounds with RGS16-Gao HTS | RGS4-Galphao binding, multiplexed bead flow cytometry; actives lie on both sides | binding response (% of control), % at 10 µM | 1,700 compounds, 4% hits | AID 1840; in the data active means binding response below about 74% or above about 130%; inactive means in between
RGS19-Gao single: RGS19-Galphao interaction regulation, single point confirmation | response (percent of control binding), % at 10 µM | AID 1841 | 1,700 compounds, 5% hits | shares compounds with RGS16-Gao HTS | bead-based flow cytometry RGS19-Galphao binding; actives lie on both sides; in the data active means response below about 50% or above about 160%; inactive means in between;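 further: 100% = no compound control and 0% = blank background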
Target sequence (P09471 whole entry, looked up): as above
Target sequence (P49795 whole entry, looked up): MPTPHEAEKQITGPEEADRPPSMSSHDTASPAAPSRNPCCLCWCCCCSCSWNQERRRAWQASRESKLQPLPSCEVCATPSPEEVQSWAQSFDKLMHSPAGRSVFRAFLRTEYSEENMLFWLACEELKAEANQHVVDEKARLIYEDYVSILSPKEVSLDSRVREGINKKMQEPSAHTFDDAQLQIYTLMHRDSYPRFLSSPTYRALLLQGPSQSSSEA
Active calls of the source: *; [ ] = dose if it differs, or a comment. Unless noted, how the calls were made is not given here.

How did OC(c1ccccc1)(c1ccccc1)C1CCN(C(=S)NCCc2ccccc2)CC1 do in these assays?
GSH bead fluor: 19; Avidin fluor: 6; RGS7-Gao: 107.1; RGS16-Gao HTS: 102.0; RGS4-Gao reg: 101.4; RGS8-Gao: 103.3

Results for Cc1ccnc(NC(=O)Cn2cc([N+](=O)[O-])cn2)c1 ?
GSH bead fluor: 14; Avidin fluor: 10; RGS7-Gao: 101.2; RGS16-Gao HTS: 103.2; RGS4-Gao reg: 105.1; RGS8-Gao: 101.9

Results for N#Cc1cc(-c2ccccc2)cnc1Sc1ccc(Cl)cc1 ?
GSH bead fluor: 23; Avidin fluor: 8; RGS7-Gao: 100.8; RGS16-Gao HTS: 103.5; RGS4-Gao reg: 99.9; RGS8-Gao: 99.2

What do the screens show for `Cc1ccc(-n2c(C)n[nH]c2=S)cc1C`?
GSH bead fluor: 9; Avidin fluor: 11; RGS7-Gao: 103.0; RGS16-Gao HTS: 106.7; RGS4-Gao reg: 102.0; RGS8-Gao: 102.6

What do the screens show for `C=C1SC(=Nc2c(C)cc(C)cc2C)N(C(=O)c2sc3ccccc3c2Cl)C12CCCCC2`?
Avidin fluor: 6; RGS7-Gao: inconclusive; RGS16-Gao HTS: 94.5; RGS4-Gao reg: 96.7; RGS8-Gao: 98.4

Results for Cc1ccc(-n2c3c(c(=O)[nH]c2=O)C(NS(=O)(=O)c2ccc(C)cc2)(C(F)(F)F)C(=O)N3)cc1 (centres undefined) ?
GSH bead fluor: 15; Avidin fluor: 17; RGS7-Gao: 101.3; RGS16-Gao HTS: 102.7; RGS4-Gao reg: 100.0; RGS8-Gao: 101.8

What do the screens show for `COc1cc(/C=N/Nc2nc3ccccc3s2)cc([N+](=O)[O-])c1O`?
Avidin counter: -2.6; RGS8-Gao confirm: 96.0; RGS7-Gao single: 95.9; RGS16-Gao conf: 95.5; RGS4-Gao confirm: 100.9; RGS19-Gao single: 91.2

Results for C/C(=N\NC(=O)Cc1cccn1C)c1ccc2ccccc2c1 ?
GSH bead fluor: 9; Avidin fluor: 1; RGS7-Gao: 35.8*; RGS16-Gao HTS: 52.6; RGS4-Gao reg: 68.0; RGS8-Gao: 36.0*; RGS-Gao: 68.0*; Avidin counter: 1.0; RGS8-Gao confirm: 101.7; RGS7-Gao single: 100.5; RGS16-Gao conf: 103.3; RGS4-Gao confirm: 103.3; RGS19-Gao single: 125.5

How did COc1ccc2cc(S(=O)(=O)N3CCOCC3)ccc2c1 do in these assays?
GSH bead fluor: 16; Avidin fluor: 37; RGS7-Gao: 101.3; RGS16-Gao HTS: 101.3; RGS4-Gao reg: 102.5; RGS8-Gao: 98.5

How did C=C1SC(=Nc2c(C)cccc2Cl)N(C(=O)c2sc3ccccc3c2Cl)C12CCCCC2 do in these assays?
Avidin fluor: 8; RGS7-Gao: inconclusive; RGS16-Gao HTS: 117.2; RGS4-Gao reg: 115.7; RGS8-Gao: 109.0

Results for CC1=Nc2ccccc2N=C(NC(=O)CN2CCN(c3ccc(F)cc3)CC2)C1c1ccccc1 (centres undefined) ?
Avidin fluor: 5; RGS7-Gao: inconclusive; RGS16-Gao HTS: 107.9; RGS4-Gao reg: 107.0; RGS8-Gao: 105.1

How did CCCc1nnc(SCc2ccc(C(=O)OC)o2)n1N do in these assays?
GSH bead fluor: 9; Avidin fluor: 28; RGS7-Gao: 100.9; RGS16-Gao HTS: 113.3; RGS4-Gao reg: 104.8; RGS8-Gao: 107.1

Results for C(=N\Nc1ccc2ccccc2n1)/c1ccc2c(c1)OCCO2 ?
GSH bead fluor: 13; Avidin fluor: 10; RGS7-Gao: 111.2; RGS16-Gao HTS: 248.8; RGS4-Gao reg: 111.2; RGS8-Gao: 140.2*[activator]; RGS-Gao: 111.2*; Avidin counter: 0.3; RGS8-Gao confirm: 100.8; RGS7-Gao single: 102.0; RGS16-Gao conf: 101.4; RGS4-Gao confirm: 99.3; RGS19-Gao single: 104.0

What do the screens show for `CSc1nc(-c2ccccc2)nn1S(=O)(=O)c1ccccc1`?
GSH bead fluor: 19; Avidin fluor: 96*; RGS7-Gao: 171.2*[activator]; RGS16-Gao HTS: 199.2*[activator]; RGS4-Gao reg: 173.2*[activator]; RGS8-Gao: 104.4; Avidin counter: -2.3; RGS8-Gao confirm: 103.7; RGS7-Gao single: 104.6; RGS16-Gao conf: 104.0; RGS4-Gao confirm: 103.3; RGS19-Gao single: 102.7

How did Cc1onc(-c2ccccc2Cl)c1C(=O)c1ccccc1 do in these assays?
Avidin fluor: -2; RGS7-Gao: inconclusive; RGS16-Gao HTS: -15.7*; RGS4-Gao reg: -27.7*; RGS8-Gao: 7.7*; Avidin counter: -0.2; RGS8-Gao confirm: 100.9; RGS7-Gao single: 103.8; RGS16-Gao conf: 102.8; RGS4-Gao confirm: 101.9; RGS19-Gao single: 100.5

How did O=C(COC(=O)/C=C/c1cccs1)Nc1ccccc1Cl do in these assays?
GSH bead fluor: 8; Avidin fluor: 22; RGS7-Gao: 99.6; RGS16-Gao HTS: 101.0; RGS4-Gao reg: 97.5; RGS8-Gao: 99.8

Results for CC(=O)Nc1ccc(NC(=O)CSc2nnc(-c3ccco3)o2)cc1 ?
GSH bead fluor: 11; Avidin fluor: 21; RGS7-Gao: 103.6; RGS16-Gao HTS: 104.1; RGS4-Gao reg: 100.5; RGS8-Gao: 100.9

How did Cc1ccc(-n2ncc3c(=O)[nH]c(SCC(=O)N4CCC(C)CC4)nc32)cc1C do in these assays?
GSH bead fluor: 19; Avidin fluor: 7; RGS7-Gao: 114.1; RGS16-Gao HTS: 184.6*[activator]; RGS4-Gao reg: 112.0; RGS8-Gao: 122.9; RGS-Gao: 112.0*; Avidin counter: 2.9; RGS8-Gao confirm: 97.5; RGS7-Gao single: 98.9; RGS16-Gao conf: 100.3; RGS4-Gao confirm: 99.0; RGS19-Gao single: 98.5

How did COc1ccc2c(CC(=O)OCC(=O)c3ccccc3OC)coc2c1 do in these assays?
GSH bead fluor: 12; Avidin fluor: 9; RGS7-Gao: 98.8; RGS16-Gao HTS: 99.2; RGS4-Gao reg: 98.6; RGS8-Gao: 102.3
